Bioassay records (PubChem BioAssay)
Vaccinia mCherry: qHTS for Stage-Specific Inhibitors of Vaccinia Orthopoxvirus: mCherry Reporter Primary qHTS; Vaccinia virus mCherry reporter infection, fluorescence; Potency, µM (series often up to 36.5 µM), for inactives: at the top dose activity change, negative = inhibition, most hits filed as inhibitors; hit rate 0.63% among 310,000; calls by dose curve; tested in A549 cells; further: potency means the concentration at half of the fitted maximal effect; nearly all actives have a fitted effect of over 35% in size
VACV Venus inh: qHTS for Stage-Specific Inhibitors of Vaccinia Orthopoxvirus: Venus Reporter Primary qHTS; AID 720580, 2013; Vaccinia virus Venus reporter expression, fluorescence; Potency, µM (doses to about 36.5 µM), without a hit: at the highest dose activity change, negative = inhibition, actives largely listed as inhibitors; hit rate 0.46% among 330,000; calls by dose curve; tested in A549 cells; further: potency means the concentration at half of the fitted maximal effect; nearly all actives have a fitted effect of over 30% in size
Marburg entry inh: qHTS for inhibitors of binding or entry into cells for Marburg Virus | hit rate 1.8% among 300,000 | Marburg virus pseudotyped entry inhibition, cell reporter | Potency, µM (series often up to 37.8 µM), without a hit: at the highest dose activity change, negative = inhibition, actives largely listed as inhibitors; calls by dose curve; tested in HEK293 cells; further: potency means the concentration at half of the fitted maximal effect
HCMV antiviral: qHTS Assay for inhibitors of the human cytomegalovirus (HCMV) | hit rate 4.5% among 410,000 | HFF cells, HCMV-luciferase reporter, 72 h; active compounds read low | activity change, negative = inhibition, % at 57.5 µM; in the data active means activity change below about -60%; inconclusive means no clear call, values can overlap the other calls; inactive means above about -39%
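Screen run at 2 compound doses on HFFs infected with reporter HCMV, MOI 1 PFU/cell. Luciferase activity from cell lysates at 72 h post infection gave inhibition relative to buffer-only and Salinomycin wells.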
FMDV inh: High Throughput Screening for Foot and Mouth Disease Virus Antivirals; FMDV antiviral cell-based qHTS; Potency, µM (titrated, usually from 57.9 µM), for the others: at the top dose activity change, negative = inhibition, usual class: inhibitors; hit rate 1.2% among 410,000; AID 1159524, 2015; calls by dose curve; tested in HEK293T cells; further: read-out not given here; potency means the concentration at half of the fitted maximal effect; nearly all actives have a fitted effect of over 45% in size
LASV entry inh: qHTS for Inhibitors of binding or entry into cells for Lassa Virus; hit rate 1.2% among 300,000; Lassa virus pseudotype entry inhibition, cell reporter; Potency, µM (top dose mostly 37.9 µM), for the others: at the highest dose activity change, negative = inhibition, most hits filed as inhibitors; calls by dose curve; tested in HEK293 cells; further: potency means the concentration at half of the fitted maximal effect; nearly all actives have a fitted effect of over 50% in size
The depositor's hits bear a star; i = inactive; ? = inconclusive; · = not tested or not shown; [ ] = another dose, or the depositor's remark. An excerpt weighted towards active compounds, which were near 6.5% of everything screened. On the % scale 0 is the no-effect control and ±100 the full control effect.

SMILES	Vaccinia mCherry	VACV Venus inh	Marburg entry inh	HCMV antiviral	FMDV inh	LASV entry inh
COC[C@H]1O[C@]2(c3ccccc3)CO[C@@H]1[C@@H](C=Cc1ccccc1)C2	·	·	26.1%[14.2 µM]	·	·	?
COc1cc2c(ccc3c4cc(OC)c(OC)cc4c[n+](C)c23)cc1O	-15.2%	-9.5%	?	-99.7*	9.9%	-25.5%
O=C(Nc1ccncc1)c1cccc(S(=O)(=O)N2CCc3ccccc32)c1	-28.4%	-19.2%	?	-77.4*	?	-16.0%
CN(Cc1ccccc1)C(=O)[C@@H]1CCCN1	-9.2%	-7.5%	·	6.1	-15.1%	·
Cc1c(Br)c([N+](=O)[O-])nn1CC(=O)Nc1c(C)n(C)n(-c2ccccc2)c1=O	·	·	·	-102.0*	-5.0%	·
Cc1cc(C)c(C#N)c(SCCN2CCCCC2)n1	i	3.6%	?	-95.7*	-15.1%	?
O=C(CSc1n[nH]c(=O)n1C1CC1)Nc1ccc(F)c([N+](=O)[O-])c1	-3.8%	-16.4%	?	-29.0	-26.5%	1.7%
Cc1cccc(CN2CCN(C(=O)Cc3ccccc3)CC2)c1	?	-5.4%	14.5%[46.1 µM]	24.9	-13.8%	3.9%[46.1 µM]
COc1ccc(S(=O)(=O)c2c(Nc3c(C)cccc3C)sc(C(=O)c3ccc4c(c3)OCO4)c2N)cc1	?	?	·	-87.4*	10.9%	?
Fc1cccc(NCCc2c[nH]c3ccccc23)n1	-28.8%	?	·	-2.9	37.7%	·
C/C(O)=C(/C#N)c1nc2ccccc2[nH]1	·	?	4.0%[46.1 µM]	-21.6	-12.7%	6.4%
COc1ccc(-c2nnc3n(CCc4ccccc4)c(=O)c4ccccc4n23)c(OC)c1	-10.7%	-3.3%	10µM*	72.4	28.2µM*	?
NC(N)=NN=C1CCC(c2ccccc2)CC1 (stereo unspecified)	-26.7%	-6.0%	14.1%[46.1 µM]	-19.1	7.08µM*	-8.0%[46.1 µM]
Cc1sc2ncnc(N3CCC(C(=O)NNC(=O)COc4ccccc4Cl)CC3)c2c1C	?	-23.4%	?	-32.8	35.5µM*	5.3%
CC(C)(C)c1ccc(C(=O)Nc2nnc3n2CCS3)cc1	-16.5%	-15.2%	·	-84.2*	16.0%	?
COc1ccc(CN2CCC(=O)N([C@H](CO)c3ccccc3)CC2)cc1	-29.1%	-4.7%	·	-19.8	-15.2%	·
CN(Cc1ccccc1)C(=S)NC(=O)c1ccccc1	?	-8.8%	?	7.2	2.8%	-26.9%[46.1 µM]
CC1(C(=O)Nc2ccccc2Br)CCN1C(=O)Cc1ccccc1Cl (stereo unspecified)	-1.6%	4.3%	·	4.2	0.0%	·
CCOc1cc(/C=C2\C(=O)ON=C2C)ccc1OCc1ccccc1	-13.6%	-5.0%	?	-76.5*	28.2µM*	8.1%
CCOC(=O)C(C)Oc1cccc2c(=O)n(CC(=O)NCc3ccccc3)ccc12 (stereo unspecified)	-13.7%	-24.1%	?	-89.5*	-23.9%	?
O=C(NCCN1CCC2(CC1)C(=O)NCN2c1cccc(F)c1)c1ccc2ccccc2c1	5.8%	-5.5%	·	-101.4*	-28.7%	·
CC(C)(C)c1ccc(-c2noc(CCC(=O)Nc3cccc(Cl)c3)n2)cc1	-0.1%	-5.7%	?	-89.4*	-65.0%	-21.6%[46.1 µM]
CCCCN(CC)C(=O)CSc1nc2c(sc3ccccc32)c(=O)n1CCc1ccccc1	-3.9%	-5.6%	·	20.4	-18.0%	2.0%[46.1 µM]
COc1cc(C(=O)NC2CCN(C)CC2)ccc1Nc1ncc2c(n1)N(CCc1ccccc1)CCC(=O)N2C	?	?	0.8%	-77.6*	0.0%	·
COc1ccccc1CCc1nc2ccccc2n1C1CCN(C(=O)c2cn3ccsc3n2)CC1	-10.5%	-2.8%	·	·	8.0%	·
SMILES	Vaccinia mCherry	VACV Venus inh	Marburg entry inh	HCMV antiviral	FMDV inh	LASV entry inh
COCCNC(=O)/C(C#N)=C/c1c(F)cccc1Cl	-2.6%	-10.6%	-8.1%[46.1 µM]	-75.4*	-27.2%	19.6%
CNC(=O)/C(=C/c1ccc2c(c1)OCO2)NC(=O)c1ccc(Br)cc1	-18.2%	-5.5%	?	14.8	-2.5%	7.4%
COc1ccc(-n2c(-c3ccc(Br)cc3)c[n+]3c2SC(C)C3)cc1 (stereo unspecified)	-14.7%	-17.9%	?	-96.3*	?	?
Cc1ccc(C(C)NC(=S)NCc2ccc(F)cc2)c(C)c1 (stereo unspecified)	-1.2%	-19.8%	?	-15.2	9.2%	-21.3%
COc1ccc(C(=O)Nc2cc(C(C)C)c(O)c(S(=O)(=O)c3ccc(OC)cc3)c2C)cc1	-11.4%	-15.8%	?	-103.7*	60.8%	1.9%[46.1 µM]
Cc1ccc(Sc2ccc(C(=O)N3CCOCC3)cc2[N+](=O)[O-])cc1	·	·	·	-74.9*	-22.2%	·
Cc1cc2ccccc2n2c(SCC(=O)Nc3ccc(S(=O)(=O)N4CCC(C)CC4)cc3)nnc12	-18.1%	?	?	1.7	0.0%	-22.3%
CC(C)(C)c1ccc(C(=O)NC2(C(F)(F)F)C(=O)Nc3c2c(=O)[nH]c(=O)n3-c2ccccc2)cc1 (stereo unspecified)	-4.9%	-1.2%	4.4%[46.1 µM]	4.6	-3.7%	-0.3%[46.1 µM]
O=C(Cc1ccc(F)cc1)N[C@@H]1c2ccccc2CC[C@H]1OCc1ccccc1	-22.3%	-11.2%	·	0.3	-0.7%	·
CC(C)NC(=S)N/N=C1\CCCCc2ccccc21	·	·	·	?	-12.1%	·
COc1ccc(C2C=C(c3ccc(Br)cc3)Nc3nnnn32)c(OC)c1 (stereo unspecified)	-2.6%	-18.4%	·	-72.1*	-5.5%	-8.9%[46.1 µM]
CC(CCc1ccccc1)NC(=O)CCC(=O)N1CCC(C(N)=O)CC1 (stereo unspecified)	·	·	·	3.8	3.9%	·
O=S(Cc1ccc(Cl)cc1)CC(O)(c1ccccc1)c1ccccc1 (stereo unspecified)	·	·	2.6%	28.0	11.3%	14.8%
Cc1ccc(Cl)cc1N1CCN(c2ncnc3c2nc2n3CCCC2)CC1	-29.8%	?	·	-17.3	28.2µM*	?
O=C(NCc1ccc(F)cc1)[C@@H]1[C@@H](CO)[C@@H]2Cn3c(cccc3=O)[C@H]1N2CC1CCCC1	·	·	·	-2.1	·	·
Cc1cc(N/N=C/c2ccc(F)cc2)nc(-n2nc(C)cc2C)n1	?	?	?	-96.4*	0.0%	?
COCCCn1c(=O)c2sccc2n2c(CCCC(=O)Nc3cc(C)cc(C)c3)nnc12	-8.5%	-4.8%	·	?	-15.1%	-0.3%[46.1 µM]
Clc1ccc(C(c2ccc(Cl)cc2)n2cc[n+](CC(OCc3ccc(Cl)cc3Cl)c3ccc(Cl)cc3Cl)c2)cc1 (stereo unspecified)	?	11.2µM*	12.6µM*	-99.0*	?	·
CC(C)N(C(=O)[C@H]1CC(CC(=O)NCC23CC4CC(CC(C4)C2)C3)C(=O)N2CCc3c([nH]c4ccccc34)[C@]12C)C(C)C (stereo partly specified)	?	?	·	-73.6*	0.0%	·
O=C(c1ccccc1NS(=O)(=O)c1cccc([N+](=O)[O-])c1)N1CCCC1	-6.5%	-17.3%	-15.6%	-78.5*	4.8%	3.1%
